Several values for one entry are separate records, joined by “and”; a condition that tells them apart may be missing. Equal values may be shown once. Inconclusive results are not listed. Where a call stands in place of a potency, no number is given. Values without a mark were called inactive. Activity calls are given as the source filed them. Unless noted, the call rests on the fitted dose curve.
What was measured:
[1] = biological target: Estrogen receptor (Homo sapiens) (UniProt P03372); test: qHTS assay for small molecule antagonists of estrogen receptor alpha signaling (AID 588513; active means well fitted curve in the direction sought with a large enough effect in the signal ratio, with a control signal flat, not every such curve was filed as active; the % refers to the signal ratio; further: potency means the concentration at half of the fitted maximal effect)
Sequence of Estrogen receptor (Homo sapiens) (P03372 whole entry, looked up): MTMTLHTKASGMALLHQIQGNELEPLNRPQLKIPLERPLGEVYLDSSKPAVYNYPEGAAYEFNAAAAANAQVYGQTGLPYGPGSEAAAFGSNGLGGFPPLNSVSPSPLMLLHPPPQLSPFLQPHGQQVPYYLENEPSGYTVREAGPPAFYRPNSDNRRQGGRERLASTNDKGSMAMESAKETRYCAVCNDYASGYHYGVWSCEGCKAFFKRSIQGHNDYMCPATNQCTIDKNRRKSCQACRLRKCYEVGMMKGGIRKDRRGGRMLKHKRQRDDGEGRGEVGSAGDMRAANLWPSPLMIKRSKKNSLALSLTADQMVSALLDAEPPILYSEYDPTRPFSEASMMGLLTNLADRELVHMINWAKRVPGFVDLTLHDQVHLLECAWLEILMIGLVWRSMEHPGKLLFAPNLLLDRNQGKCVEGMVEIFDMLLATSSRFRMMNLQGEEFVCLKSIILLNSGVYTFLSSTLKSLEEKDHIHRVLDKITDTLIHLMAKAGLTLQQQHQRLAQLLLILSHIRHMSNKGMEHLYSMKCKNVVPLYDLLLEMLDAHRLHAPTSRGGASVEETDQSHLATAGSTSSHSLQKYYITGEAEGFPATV
Outline: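 ER-alpha-UAS-bla GripTite HEK 293 cells in 2% charcoal/dextran-treated FBS medium; compounds titrated (1:2, duplicate), then stimulated with 0.5 nM 17-beta-estradiol for 18 h at 37C. CCF4 beta-lactamase fluorescence; Hill-fit IC50 and efficacy.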

[2] = biological target: Peroxisome proliferator-activated receptor delta (Homo sapiens) (UniProt Q03181); test: qHTS assay for small molecule antagonists of peroxisome proliferator-activated receptor delta signaling (AID 588535; active means well fitted inhibition curve with a large enough effect in the signal ratio, with a control signal flat, not every such curve was filed as active; the % refers to the signal ratio; further: potency means the concentration at half of the fitted maximal effect)
Sequence of Peroxisome proliferator-activated receptor delta (Homo sapiens) (Q03181 whole entry, looked up): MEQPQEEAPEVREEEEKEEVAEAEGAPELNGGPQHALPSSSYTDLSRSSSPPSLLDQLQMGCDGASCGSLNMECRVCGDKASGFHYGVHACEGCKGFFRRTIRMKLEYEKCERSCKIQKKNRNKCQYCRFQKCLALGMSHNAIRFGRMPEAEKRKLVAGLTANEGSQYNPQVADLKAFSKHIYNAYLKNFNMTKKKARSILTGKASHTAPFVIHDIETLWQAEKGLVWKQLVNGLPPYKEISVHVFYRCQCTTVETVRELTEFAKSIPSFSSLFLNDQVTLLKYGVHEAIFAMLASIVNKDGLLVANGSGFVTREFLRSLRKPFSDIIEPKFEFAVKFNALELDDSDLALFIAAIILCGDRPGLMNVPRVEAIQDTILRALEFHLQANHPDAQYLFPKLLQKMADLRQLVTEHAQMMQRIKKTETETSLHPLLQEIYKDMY
Outline: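 Cells were seeded at 4000 per well in assay medium containing 2% charcoal/dextran FBS and held 5 hrs at 37 C. Compounds were then added for 18 hrs. CCF4 substrate was applied for 2 hrs at room temperature before fluorescence reading.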

[3] = biological target: Vitamin D3 receptor (Homo sapiens) (UniProt P11473); test: qHTS assay for small molecule antagonists of vitamin D receptor signaling (AID 588541); further: potency means the concentration at half of the fitted maximal effect
Sequence of Vitamin D3 receptor (Homo sapiens) (P11473 whole entry, looked up): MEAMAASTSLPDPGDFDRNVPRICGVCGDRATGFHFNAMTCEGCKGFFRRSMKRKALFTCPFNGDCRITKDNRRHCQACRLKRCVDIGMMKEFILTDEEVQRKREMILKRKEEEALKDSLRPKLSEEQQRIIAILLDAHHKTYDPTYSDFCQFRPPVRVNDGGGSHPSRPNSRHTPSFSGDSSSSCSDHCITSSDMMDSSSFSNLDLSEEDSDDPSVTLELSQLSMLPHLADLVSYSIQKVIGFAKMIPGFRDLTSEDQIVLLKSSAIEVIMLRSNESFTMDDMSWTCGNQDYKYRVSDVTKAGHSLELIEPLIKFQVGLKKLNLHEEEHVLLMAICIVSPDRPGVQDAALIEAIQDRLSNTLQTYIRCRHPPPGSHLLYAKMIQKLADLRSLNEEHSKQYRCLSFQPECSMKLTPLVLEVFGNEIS
Outline: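 VDR-UAS-bla HEK293T cells in 2% charcoal-stripped FBS were stimulated with 1-alpha,25-dihydroxyvitamin D3 (3 nM final) plus compound for 16 h at 37 C. The beta-lactamase CCF4 readout was normalized to 50 nM agonist and DMSO, and Hill fits gave IC50.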

[4] = qHTS assay for small molecule agonists of the antioxidant response element (ARE) signaling pathway (AID 651741; active means well fitted activation curve with a large enough effect in the signal ratio; the % refers to the signal ratio; further: potency means the concentration at half of the fitted maximal effect)
Outline: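 HepG2 ARE-bla cells plated at 2,000 cells/well and incubated 5 h at 37 C/5% CO2 received 23 nL compound in DMSO. After 16 h at 37 C, LiveBLAzer B/G FRET substrate was applied for 2 h at room temperature and fluorescence read.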

[5] = qHTS assay for small molecule activators of the nuclear factor-kappa B (NF-kB) signaling pathway (AID 651749; active means well fitted activation curve with a large enough effect in the signal ratio; the % refers to the signal ratio; further: series mostly up to about 77 µM); settings: NF-kB-bla ME-180 cells, beta-lactamase FRET ratio, 16 h; activation: active compounds read high
Outline: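 Incubation lasted 16 hr at 37C in 5% CO2 after 23 nL compound addition to ME-180 NF-kB-bla cells. Activation appears as beta-lactamase-mediated FRET loss.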

[6] = biological target: Glucocorticoid receptor (Homo sapiens) (UniProt P04150); test: qHTS assay for small molecule agonists of glucocorticoid receptor signaling (AID 588532; active means well fitted curve in the direction sought with a large enough effect in the signal ratio, with a control signal flat; the % refers to the signal ratio); settings: HeLa MMTV-bla, beta-lactamase ratio, agonist, 18 h; active compounds read high; percent of dexamethasone control, DMSO zero
Sequence of Glucocorticoid receptor (Homo sapiens) (P04150 whole entry, looked up): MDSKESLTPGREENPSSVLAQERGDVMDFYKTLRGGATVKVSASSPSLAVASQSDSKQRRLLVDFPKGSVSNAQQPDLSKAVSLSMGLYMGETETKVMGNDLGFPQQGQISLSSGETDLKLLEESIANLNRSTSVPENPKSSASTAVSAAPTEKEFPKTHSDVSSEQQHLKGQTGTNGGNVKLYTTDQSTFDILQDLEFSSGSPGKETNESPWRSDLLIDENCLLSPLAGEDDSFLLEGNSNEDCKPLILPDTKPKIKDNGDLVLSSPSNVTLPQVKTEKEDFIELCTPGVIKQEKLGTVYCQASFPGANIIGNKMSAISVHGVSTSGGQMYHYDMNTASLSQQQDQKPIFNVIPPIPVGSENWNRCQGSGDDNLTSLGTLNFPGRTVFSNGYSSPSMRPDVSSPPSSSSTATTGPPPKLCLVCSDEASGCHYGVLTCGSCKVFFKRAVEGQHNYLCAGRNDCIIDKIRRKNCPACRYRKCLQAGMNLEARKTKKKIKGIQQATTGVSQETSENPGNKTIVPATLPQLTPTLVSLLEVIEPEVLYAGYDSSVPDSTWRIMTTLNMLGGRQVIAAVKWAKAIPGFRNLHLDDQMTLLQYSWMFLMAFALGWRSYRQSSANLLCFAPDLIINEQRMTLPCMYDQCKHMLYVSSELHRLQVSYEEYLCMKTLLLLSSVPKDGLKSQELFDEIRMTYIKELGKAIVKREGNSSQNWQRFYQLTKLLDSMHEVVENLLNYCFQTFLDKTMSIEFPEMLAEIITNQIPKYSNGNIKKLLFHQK
Outline: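 MMTV-bla HeLa beta-lactamase reporter cells in 1% charcoal/dextran FBS medium, compounds up to 92 uM for 18 h at 37 C, CCF4 readout; normalized to 0.1 uM dexamethasone (100%), EC50 and efficacy from Hill fits.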

[7] = biological target: Androgen receptor (Homo sapiens) (UniProt P10275); test: qHTS assay for small molecule agonists of androgen receptor signaling (AID 588515; active means well fitted curve in the direction sought with a large enough effect in the signal ratio, with a control signal flat; the % refers to the signal ratio); settings: AR-UAS-bla HEK293, beta-lactamase ratio, agonist 16 h; activation: active compounds read high
Sequence of Androgen receptor (Homo sapiens) (P10275 whole entry, looked up): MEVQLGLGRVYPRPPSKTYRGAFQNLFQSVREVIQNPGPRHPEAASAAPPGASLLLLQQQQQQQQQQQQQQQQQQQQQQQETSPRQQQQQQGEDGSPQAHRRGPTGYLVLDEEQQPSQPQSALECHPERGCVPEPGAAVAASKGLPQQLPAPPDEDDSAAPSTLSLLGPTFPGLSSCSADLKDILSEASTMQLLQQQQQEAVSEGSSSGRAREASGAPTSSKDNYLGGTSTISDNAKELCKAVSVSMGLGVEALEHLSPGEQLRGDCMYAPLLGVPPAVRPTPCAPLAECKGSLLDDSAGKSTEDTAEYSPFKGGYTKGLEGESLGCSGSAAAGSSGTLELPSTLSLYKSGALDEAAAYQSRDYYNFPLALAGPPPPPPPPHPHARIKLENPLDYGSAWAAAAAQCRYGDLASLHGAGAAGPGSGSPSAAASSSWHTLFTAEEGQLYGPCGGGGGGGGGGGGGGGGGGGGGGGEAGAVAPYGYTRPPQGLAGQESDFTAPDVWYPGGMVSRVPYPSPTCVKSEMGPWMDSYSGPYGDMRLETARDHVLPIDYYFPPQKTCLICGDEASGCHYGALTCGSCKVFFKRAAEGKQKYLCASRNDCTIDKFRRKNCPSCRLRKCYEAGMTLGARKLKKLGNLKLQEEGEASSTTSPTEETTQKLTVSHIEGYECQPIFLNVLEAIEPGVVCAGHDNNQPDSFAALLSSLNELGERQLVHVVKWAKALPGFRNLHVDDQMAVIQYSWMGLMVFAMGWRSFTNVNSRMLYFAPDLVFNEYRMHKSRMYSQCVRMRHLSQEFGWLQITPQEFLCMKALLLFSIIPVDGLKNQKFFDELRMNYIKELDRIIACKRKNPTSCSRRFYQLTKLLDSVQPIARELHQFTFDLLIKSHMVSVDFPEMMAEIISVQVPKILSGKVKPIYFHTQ
Outline: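 EC50 and efficacy came from Hill fits of titrations (up to 92 uM) normalized to 30 nM R1881 as 100% and DMSO as 0%. Compound exposure was 16 h at 37 C on AR-UAS-bla HEK293 cells, with a 405/460/530 nm CCF4 fluorescence read.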

[8] = biological target: Androgen receptor (Homo sapiens) (UniProt P10275); test: qHTS assay for small molecule antagonists of androgen receptor signaling (AID 588516; active means well fitted curve in the direction sought with a large enough effect in the signal ratio, with a control signal flat, not every such curve was filed as active; the % refers to the signal ratio)
Outline: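 AR-UAS-bla GripTite HEK 293 cells (2000/well) treated with compound titrations plus 10 nM R1881 for 16 h at 37C. Beta-lactamase read by CCF4 FRET (460/530 nm); IC50 from Hill fits, normalized to R1881 and DMSO control wells.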

[9] = biological target: Bile acid receptor (Homo sapiens) (UniProt Q96RI1); test: qHTS assay for small molecule antagonists of farnesoid X receptor signaling (AID 588526); further: potency means the concentration at half of the fitted maximal effect
Sequence of Bile acid receptor (Homo sapiens) (Q96RI1 whole entry, looked up): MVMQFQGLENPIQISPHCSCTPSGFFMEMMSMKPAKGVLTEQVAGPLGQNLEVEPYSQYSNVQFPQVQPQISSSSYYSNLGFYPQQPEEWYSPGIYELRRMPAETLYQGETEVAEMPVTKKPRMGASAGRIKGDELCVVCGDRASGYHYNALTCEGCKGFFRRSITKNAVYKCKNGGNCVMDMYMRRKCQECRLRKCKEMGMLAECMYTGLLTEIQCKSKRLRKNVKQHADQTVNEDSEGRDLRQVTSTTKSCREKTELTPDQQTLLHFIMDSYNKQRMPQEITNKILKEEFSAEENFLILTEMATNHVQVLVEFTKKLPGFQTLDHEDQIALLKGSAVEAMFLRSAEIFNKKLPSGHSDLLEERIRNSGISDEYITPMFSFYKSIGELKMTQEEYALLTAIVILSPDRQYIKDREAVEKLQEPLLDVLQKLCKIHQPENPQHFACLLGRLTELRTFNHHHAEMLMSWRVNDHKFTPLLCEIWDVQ
Outline: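 Antagonist mode: titrated compounds tested against chenodeoxycholic acid stimulation (normalized to 50 uM CDCA and DMSO) in GeneBLAzer HEK293T cells for 16 h. Beta-lactamase read by CCF4 fluorescence; IC50 from Hill fits.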

[10] = biological target: Glucocorticoid receptor (Homo sapiens) (UniProt P04150); test: qHTS assay for small molecule antagonists of glucocorticoid receptor signaling (AID 588533; active means well fitted inhibition curve with a large enough effect in the signal ratio, with a control signal flat, not every such curve was filed as active; the % refers to the signal ratio)
Outline: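 Antagonist-mode qHTS: compound titrations added to GRE-bla HeLa cells, then dexamethasone 2 nM final; 18 h, 37 C. CCF4 FRET fluorescence normalized to dexamethasone and DMSO; IC50 from Hill fit.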

Compound | Potency [1] | Potency [2] | Potency [3] | Potency [4] | activation [5] | activation [6] | activation [7] | outcome [8] | Potency [9] | Potency [10]
O=S(=O)(O)c1ccc(N=Nc2c(O)ccc3cc(S(=O)(=O)O)ccc23)cc1 | inactive | inactive | inactive | inactive | -0.945% |  |  |  |  | 
CCCCCCCCCCCC(=O)N(C)CC(=O)O | inactive |  |  |  |  | -0.898% |  |  |  | 
CCCOC(=O)c1ccc(C(=O)OCCC)nc1 | inactive |  | inactive |  | 1.57% | -11.2% | -11.4% | inactive | inactive | 
Cc1ccc(N=Nc2c(O)ccc3ccccc23)c([N+](=O)[O-])c1 |  |  | inactive | 24.3 µM (active) |  |  |  | inactive | inactive | 
CC(=O)Nc1ccc(N=Nc2cc(C)ccc2O)cc1 |  | inactive |  | 17.2 µM (active) |  | -3.33% |  | inactive |  | inactive
CN=C(N)NCC1CCOC1 (stereo not given) |  | inactive | inactive | 21.7 µM (active) | -4.18% |  |  |  | inactive | inactive
Cc1ccc(Cl)cc1Cl | inactive |  | inactive | inactive | -1.58% |  |  |  |  | inactive
c1ccc2cc3c(ccc4ccccc43)cc2c1 | inactive |  |  |  |  |  |  |  | inactive | 
Nc1ccc(N)c2c1C(=O)c1c(N)ccc(N)c1C2=O |  |  | inactive | 27.3 µM (active) | 7.06% | 0.353% |  | inactive | inactive | inactive
FC(F)(F)c1ccc(Cl)c(Cl)c1 |  |  | inactive |  | -0.0768% | -1.21% | 6.47% | inactive |  | inactive
CCCCCCCCC(=O)O | inactive |  |  |  |  | 1.63% |  |  |  | inactive
CCc1c(C(=O)O)c(=O)cnn1-c1ccc(Cl)cc1 |  | inactive | inactive | inactive | -0.428% |  |  |  | inactive | inactive
CC1COCc2cc3c(cc21)C(C)(C)C(C)C3(C)C (stereo not given) |  |  |  |  | 1.51% | 13.9% | 12.8% | inactive | inactive | inactive
COc1nc(C)nc(NC(=O)NS(=O)(=O)c2ccccc2OCCCl)n1 |  | inactive |  |  | 0.852% | -18.5% |  |  | inactive | inactive
CCCCCc1ccc(N)cc1 | inactive | inactive | inactive | inactive | 1.37% |  |  |  |  | 
CC1(C)C(=O)NC(=O)N1CO | inactive |  | inactive |  | -2.55% |  |  |  |  | inactive
C[Si](C)(C)N[Si](C)(C)C | inactive |  | inactive |  |  |  |  |  |  | inactive

Compound | Potency [1] | Potency [2] | Potency [3] | Potency [4] | activation [5] | activation [6] | activation [7] | outcome [8] | Potency [9] | Potency [10]
O=C(O)C(Oc1ccc(Cl)cc1)Oc1ccc(Cl)cc1 |  | inactive |  | inactive |  | -6.89% | -5.73% | inactive | inactive | 
CCCCCCCCCC[N+](C)(C)Cc1ccccc1 |  |  |  |  | 4.29% | -4.12% | -12.2% |  |  | inactive
C=C(C)C(=O)OCCC[Si](OC)(OC)OC | inactive | inactive |  | inactive |  |  |  |  |  | inactive
Oc1ccc2ccccc2c1N=Nc1ccccc1 | inactive |  |  | 3.06 µM (active) | 0.732% |  |  |  | inactive | 
O=c1[nH]sc2ccccc12 |  |  |  |  | -1.58% | -3.87% |  |  | 44.7 µM (active) | 
O=C(O)CN(CCO)CCN(CC(=O)O)CC(=O)O |  | inactive | inactive | inactive | -1.52% | -10.4% |  | inactive | inactive | inactive
Cl[Si](Cl)(Cl)c1ccccc1 |  | inactive | inactive | inactive |  |  | 7.73% | inactive | inactive | 
O=C(O)CN(CCCN(CC(=O)O)CC(=O)O)CC(=O)O |  | 14.1 µM (active) |  |  | 0.672% | 16.2% | -11.6% |  | inactive | 
CN(C)c1nc(=O)n(C2CCC(O)CC2)c(=O)n1C (stereo not given) |  |  | inactive | inactive | -0.848% | 6.12% | 6.02% | inactive | inactive | 
CCCCOC(=O)[C@@H](C)Oc1ccc(Oc2ccc(C(F)(F)F)cn2)cc1 |  | inactive | inactive | inactive | -0.296% and -2.63% | -9.59% |  |  | inactive | inactive
CC(C)=CCC[C@@H](C)[C@H]1CC[C@@]2(C)C3=C(CC[C@]12C)[C@@]1(C)CC[C@H](O)C(C)(C)[C@@H]1CC3 |  |  | inactive | inactive |  | 8.87% |  |  | inactive | inactive
C=CCOC(=O)CC(C)C |  | inactive | inactive | inactive | -0.542% | 0.929% |  |  | inactive | inactive
CCCN(CCC)c1c([N+](=O)[O-])cc(C(F)(F)F)c(N)c1[N+](=O)[O-] |  |  |  |  |  | -4.44% |  |  | inactive | 
CSc1ccc(Cl)cc1 |  | inactive | inactive | inactive | -1.66% | -2.12% | -7.93% | inactive | inactive | inactive
CCCCCCCCCCCCCC(=O)OC |  | inactive | inactive |  | 0.501% |  | 9.07% | inactive |  | 
CO/N=C1\C[C@]2(C[C@@H]3C[C@@H](C/C=C(\C)C[C@@H](C)/C=C/C=C4\CO[C@@H]5[C@H](O)C(C)=C[C@@H](C(=O)O3)[C@]45O)O2)O[C@H](/C(C)=C/C(C)C)[C@H]1C | 7.94 µM [inhibitor] (active) |  | 17.8 µM (active) |  |  |  |  |  |  | 

From PubChem BioAssay (NCATS)
